NR2F2 inh – inhibitors of human COUP-TFII (NR2F2); HEK293T NGFI-A luciferase reporter, luminescence; 370,000 tested, 0.7% active; inhibition, % at 8.6 µM; P24468;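 active means inhibition above a per-plate cutoff, mean inhibition of test wells between control levels plus 3 SD, cut at about 38% in these data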;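 further: cells cotransfected with COUP-TFII expression vector driving the NGFI-A reporter; 0% = median of COUP-TF2 test wells and 100% = reporter-only cells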
SRC2 inh – human SRC2 (NCOA2) inhibition; Q15596; HEK293 GAL4-SRC2 luciferase reporter, luminescence; inhibition, % at 9 µM; 370,000 tested, 0.17% active; AID 651957;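 active means inhibition above the mean inhibition of all tested compounds plus 3 SD, set per campaign, cut at about 52% in these data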;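 further: 0% = DMSO treated cells and 100% = cells given Gossypol at 36 µM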
NR5A2 inv ag – inverse agonists of human LRH-1 (NR5A2). O00482. HEK293T StAR-luciferase reporter, LRH-1 transfected, 24 h. inhibition, % at 3.6 µM. 360,000 tested, 0.13% active. AID 602396;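 active means inhibition above the mean inhibition of all tested compounds plus 3 SD, cut at about 73% in these data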;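 further: 0% = DMSO wells and 100% = reporter-only cells lacking LRH-1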
Target sequence (O00482 whole entry, looked up): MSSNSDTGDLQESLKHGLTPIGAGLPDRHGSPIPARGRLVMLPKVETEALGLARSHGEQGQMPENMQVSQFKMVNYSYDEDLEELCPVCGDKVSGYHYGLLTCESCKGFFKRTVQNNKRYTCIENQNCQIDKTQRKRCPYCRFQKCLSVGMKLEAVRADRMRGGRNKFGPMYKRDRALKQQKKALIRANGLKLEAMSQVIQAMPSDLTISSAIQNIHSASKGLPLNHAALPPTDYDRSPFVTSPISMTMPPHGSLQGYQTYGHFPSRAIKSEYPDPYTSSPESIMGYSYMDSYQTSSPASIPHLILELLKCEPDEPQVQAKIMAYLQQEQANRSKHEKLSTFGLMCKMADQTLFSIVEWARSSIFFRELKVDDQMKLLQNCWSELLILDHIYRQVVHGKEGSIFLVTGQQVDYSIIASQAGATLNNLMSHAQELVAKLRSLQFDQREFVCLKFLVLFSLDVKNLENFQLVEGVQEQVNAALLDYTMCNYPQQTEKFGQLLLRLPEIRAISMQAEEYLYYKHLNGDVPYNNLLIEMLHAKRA
GalR3 antag – human GalR3 antagonism | O60755 | HEK293 GalR3-CNG cAMP membrane potential fluorescence; galR3 body fused to GalR1 C-terminus | inhibition, % at 3 µM | 360,000 tested, 0.44% active | AID 651719;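 active means inhibition above the screen-wide average plus 3 SD, cut at about 13% in these data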;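 further: forskolin and galanin both at EC90 stimulate the cells; cAMP rise reported by CNG channel membrane potential dye signal; 0% = forskolin plus galanin with DMSO and 100% = forskolin alone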
SRC1 inh – human NCOA1 inhibition; 360,000 tested, 0.12% active; HEK293 GAL4-SRC1 luciferase reporter, luminescence; inhibition, % at 3.6 µM; AID 588354; Q15788;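 active means inhibition above the campaign mean plus 3 SD, with each screening campaign given its own cutoff, cut at about 60% in these data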;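 further: 0% = DMSO treated cells and 100% = gossypol at 36 µM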
SRC3 inh – human NCOA3 inhibition; HEK293 GAL4-SRC3 luciferase reporter, luminescence; 360,000 tested, 0.17% active; inhibition, % at 3.6 µM; Q9Y6Q9;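 active means inhibition above a per-campaign cutoff, the mean of all compounds plus 3 SD, cut at about 60% in these data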;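 further: 0% = DMSO-treated cells and 100% = gossypol-treated cells at 36 µM; higher means less SRC3-driven luciferase light from the GAL4 reporter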
Gal4-VP16 ctr – VP16 inhibition counter-screen for COUP-TFII; inhibition, % at 8.5 µM; 2,500 tested, 25% active; shares compounds with NR2F2 inh; HEK293 Gal4-VP16 luciferase reporter, luminescence; in the data active means inhibition above about 13%
COUP-TFII conf – confirmation of human COUP-TFII (NR2F2) inhibitors. shares compounds with NR2F2 inh. HEK293 NGFI-A luciferase reporter, luminescence. inhibition, % at 8.5 µM. 2,500 tested, 45% active;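 active means mean inhibition over three repeats above a set limit taken from the earlier primary screen, cut at about 38% in these data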;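 further: 100% = cells given the luciferase reporter alone without the COUP-TF2 vector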
An asterisk follows results filed as active; · = no result given; ! = a repeat was not active. An excerpt weighted towards active compounds, which were near 1.1% of everything screened.

SMILES | NR2F2 inh | SRC2 inh | NR5A2 inv ag | GalR3 antag | SRC1 inh | SRC3 inh | Gal4-VP16 ctr | COUP-TFII conf
C#CCN1C(C(=O)OC)CN(CCCCCC)CCS1(=O)=O (configuration not stated) | 9 | 10 | · | · | · | · | · | ·
COc1ccc(-n2ncc3c(N4CCC(C(N)=O)CC4)ncnc32)cc1 | -33 | -56 | -113 | -4 | -102 | -111 | · | ·
O=C(CN1C(=O)c2ccccc2S1(=O)=O)c1ccccc1 | 21 | 9 | -28 | -4 | -24 | 12 | · | ·
OC[C@@H]1CN(Cc2ccc(-c3ccccc3)cc2)C[C@H](n2cnc3c(NC4CCC4)ncnc32)O1 | 69* | 26 | 45 | 3 | 13 | 7 | -4 | 45*
CCOC(=O)Oc1c(OC)cc(C(=O)O[C@@H]2C[C@@H]3CN4CCc5c([nH]c6cc(OC)ccc56)[C@H]4C[C@@H]3[C@H](C(=O)OC)[C@H]2OC)cc1OC | 50* | 6 | -5 | 0 | 16 | 18 | -12 | 43*
CCOc1ccc(CCNC(=O)c2cc3sccc3n2CC)cc1OCC | 50* | 23 | 29 | -2 | 13 | 10 | 0 | 29
COc1ccc(C)cc1Nc1n[n+](-c2ccccc2)c(-c2c(OC)ccc3ccccc23)s1 | 43* | 13 | 3 | -3 | -8 | 29 | 2 | 28
Cc1ccc(/C=C/c2ccc(N(C)C)cc2)[n+](C)c1 | 65* | -15 | 59 | -8 | 42 | 49 | -6 | 55*
CC(C)CC(N)c1csc(Nc2ncccn2)n1 (configuration not stated) | 43* | -3 | 28 | -4 | 6 | 10 | -41 | 17
C=CC[C@@]1(c2ccccc2)Oc2ccccc2-c2nc3ccccc3nc21 | 3 | -17 | · | · | · | · | · | ·
C/C(C=NNC(=O)CSc1nnc(-c2ccc(Cl)cc2)n1-c1ccccc1)=C\c1ccccc1 | -6 | 14 | · | · | · | · | · | ·
O=c1c2cc3cccnc3nc2ncn1CCc1c[nH]c2ccccc12 | 44* | 16 | · | · | · | · | -4 | 3
Cc1ccc2c(c1)sc(-c1ccc(N(C)C)cc1)[n+]2C | 58* | -20 | 16 | 1 | -30 | -55 | -25 | 53*
CN1C/C(=C\c2ccc(N3CCOCC3)cc2)C(=O)/C(=C/c2ccc(N3CCOCC3)cc2)C1 | 10 | 11 | 9 | -10 | 13 | 18 | · | ·
NCCN1CCN(S(=O)(=O)c2ccc3c(c2)CCN3C(=O)C2CCC2)CC1 | -25 | -3 | · | · | · | · | · | ·
O=C(Nc1ccc(Oc2ccccc2)nc1)C1CCN(Cc2ccccc2)CC1 | 18 | 14 | 6 | -5 | 8 | 6 | · | ·
COc1ccc(C(=O)N2CCN(c3ncnc4c(-c5ccccc5)nsc34)CC2)cc1 | -13 | -17 | 12 | -8 | -5 | -34 | · | ·
O=C(Nc1ccccc1N1CCCCC1)c1cc(S(=O)(=O)N2CCOCC2)ccc1F | -3 | 0 | 15 | 0 | -17 | -24 | · | ·
C#CCNC(=O)C[C@@H]1C[C@@](CCC(=O)OCC)(C(=O)OCC)C2=CCCCN2C1=O | 5 | 15 | · | · | · | · | · | ·
CC(C)(C)c1ccc(C(=O)N2CCCCCC2=O)cc1 | 86* | 87* | 57 | -2 | 44 | 51 | 81* | 76*
CC(=O)c1c(C)[nH]c(C(=O)OCC(=O)Nc2cccc(S(=O)(=O)N3CCCC3)c2)c1C | 66* | 19 | 46 | -11 | 36 | 41 | -15 | 36
CN(C)c1ccc(C(=S)Nc2ccccc2)cc1 | 46* | 39 | 9 | -3 | 42 | 50 | -89 | 22
C=CCn1c(-c2ccc(S(=O)(=O)N3CCOCC3)cc2)csc1=Nc1ccccc1 | -7 | 14 | -9 | -3 | 12 | -9 | · | ·
CCOc1cc(/C=N/Nc2nnc(C)n2N)ccc1O | 49* | -3 | 55 | -7 | 9 | 6 | 5 | 9
c1ccc(CCNc2ncnc3ccccc23)cc1 | 57* | 15 | -54 | 93* | -22 | 11 | -149 | 29
SMILES | NR2F2 inh | SRC2 inh | NR5A2 inv ag | GalR3 antag | SRC1 inh | SRC3 inh | Gal4-VP16 ctr | COUP-TFII conf
COc1cc2c(cc1OC)C(c1ccc(-c3ccc(Cl)cc3Cl)o1)=NCC2 | 62* | 18 | 42 | -5 | 23 | 22 | 0 | 42*
COc1ccc(S[C@]2(C(=O)N3CCOCC3)CC(=O)N(c3ccc(OC)cc3)[C@@H]2c2ccc(OC)cc2)cc1 | 4 | -42 | · | · | · | · | · | ·
CCOC(=O)/C=C1\CN(Cc2cc(OC)c(OC)c(OC)c2)S(=O)(=O)c2ccc(C(F)(F)F)cc21 | 48* | -9 | -7 | -5 | -2 | 3 | -8 | 0
O=C(Cn1cnc2ccccc21)Nc1ccc(SC(F)F)cc1 | 70* | 23 | 34 | 74* | -6 | 20 | -4 | 46*
CCN=c1scc(-c2ccc3c(c2)NC(=O)CO3)n1N=C1CCCC1 | 47*! | 3 | 22 | -8 | 22 | 17 | -4 | 53*
CCN(c1ccccc1)S(=O)(=O)c1cc(C(=O)Nc2ccc(F)c(F)c2)ccc1F | 44* | 3 | 34 | -7 | 14 | 12 | -9 | 28
O=C(c1ccc(F)cc1Cl)N1CCC(Oc2cccnc2)CC1 | -18 | -6 | · | · | · | · | · | ·
COc1cc(CC(=O)Nc2cccc(SC)c2)cc(OC)c1OC | 37* | 16 | 9 | -5 | 15 | 18 | -1 | 7
Cc1nc(-c2ccc3c(c2)OCCCO3)cs1 | -40 | -20 | -109 | -2 | -100 | -63 | · | ·
Cc1ccc(Cn2cc(CN3[C@H](Cc4ccccc4)COc4cc(Br)ccc4S3(=O)=O)nn2)cc1 | -10 | 13 | · | · | · | · | · | ·
CCCNC(=O)C[C@H]1CC[C@H]2[C@@H](COc3ccc(NC(=O)c4cncs4)cc3C(=O)N2C)O1 | -3 | -26 | · | · | · | · | · | ·
COc1cccc(N2CCN(C(=O)c3ccc(CSc4nc5ccncc5[nH]4)cc3)CC2)c1 | 42* | 18 | -12 | -1 | -11 | -12 | 2 | 16
O=C(Nc1ccc(Oc2ccccc2)cc1)c1cnc2n(c1=O)CCS2 | 43* | 2 | -2 | 9 | -5 | -2 | -58 | 38*
Cc1ccc(NC(=O)COc2ccccc2C(N)=O)cc1S(=O)(=O)N1CCCCCC1 | 60* | 41 | 23 | 2 | 12 | 13 | -7 | 46*
COC(=O)C1CN(CCc2ccccc2)CCS(=O)(=O)N1Cc1ccc(C)cc1 (configuration not stated) | 9 | 7 | · | · | · | · | · | ·
